From PubChem BioAssay AID602440 (Sanford-Burnham Center for Chemical Genomics, 2012)
In all, about 360,000 compounds went through this assay and about 2,300 (0.64%) were called active. Many of the other results were omitted from the sample, so actives are more common in it than they were. Unmarked numbers belong to inactive results. Rule as the data show it: active = inhibition mostly above about 40% (no sharp cut-off); inactive = mostly below about 27%.

biological target: Sentrin-specific protease 8 (Homo sapiens) (UniProt Q96LD8); assay: blockers of SENP8 deneddylase activity – biochemical, fluorescence, Nedd8 protein substrate, uHTS, primary screen (AID 602440); details: recombinant SENP8, Nedd8 substrate fluorescence; at 20 µM; hits give high values
Sequence (Q96LD8 whole entry, looked up): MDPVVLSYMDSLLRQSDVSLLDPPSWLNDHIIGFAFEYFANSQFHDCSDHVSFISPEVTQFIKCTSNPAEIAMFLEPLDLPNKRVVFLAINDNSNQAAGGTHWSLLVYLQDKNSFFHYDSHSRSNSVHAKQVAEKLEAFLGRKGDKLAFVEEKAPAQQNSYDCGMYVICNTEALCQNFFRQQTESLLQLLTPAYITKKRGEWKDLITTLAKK

Structure (SMILES) | inhibition
COc1cccc(Nc2nnc(SCC(=O)N3CC(=O)Nc4ccccc43)s2)c1 | -6.6%
COc1ccc([C@H]2N[C@]3(CCCN(Cc4ccco4)C3=O)[C@H]3C(=O)N(C)C(=O)[C@@H]23)cc1 | -14%
COCCCNC(=O)CNC(=S)N(Cc1cc(OC)c(OC)c(OC)c1)C1CCCC1 | 4.9%
CCc1ccc(-c2nnn(Cc3nc4ccccc4s3)n2)cc1 | 14%
CC(=O)c1c(N2CCOCC2)nc(=S)n(-c2cc(C)ccc2C)c1C | 9.8%
CCn1cc(C(=O)NCC(=O)NC(C)(C)CO)c(=O)c2cc3c(cc21)OCO3 | -75.3%
Nc1ncnc2c1ncn2[C@@H]1O[C@H](CNC(=O)[C@H](N)Cc2cccnc2)[C@@H](O)[C@H]1O | 6.7%
CC(=O)N1C(=O)/C(=C2\SC(=S)N(NC(=O)c3ccc(O)cc3)C2=O)c2ccccc21 | 53.5% (active)
COC(=O)Cn1c2ccc(C)cc2c2nc(C)sc21 | 65.4% (active)
COC(=O)c1ccc(S(=O)(=O)N(CCO)Cc2ccccc2)n1C | 21.1%
C[C@H]1CN([C@@H](C)CO)C(=O)CCCn2cc(nn2)CO[C@@H]1CN(C)S(=O)(=O)c1ccc(-c2ccccc2)cc1 | 12.7%
COc1cc2c(cc1OC)C(=O)NCC(C)(C)O2 | 15.5%
COc1ccc(-c2c(C)nn3c(N4CCC(C(=O)N5CCCCC5)CC4)cc(C)nc23)cc1OC | -21.1%
COc1ccc(S(=O)(=O)n2cnc3ccccc32)c(C)c1 | 12.5%
CC(C)N(C(=O)Cn1cc(S(=O)(=O)CC(=O)N2CCOCC2)c2ccccc21)C(C)C | 5.7%
CC(=O)c1cnc(SCCN2C(=O)c3ccccc3C2=O)nc1C | 9.5%
Cc1ccc2c(c1)-c1c(ssc1=S)C(C)(C)N2C(=O)CN1C(=O)c2ccccc2C1=O | 50% (active)
COc1ccccc1C(CNC(=O)c1cccc(NS(=O)(=O)c2ccc(Br)cc2)c1)N(C)C (stereo unspecified) | 0.9%
O=P(O)(CP(=O)(c1ccccc1)c1ccccc1)c1ccccc1 | 10.2%
CCOC(=O)C/C(C)=N\Nc1ccc([N+](=O)[O-])cc1[N+](=O)[O-] | 23.3%
CCOc1cc(NC(=O)Nc2ccccc2)c(OCC)cc1NC(=O)CC | -0.4%
COC(=O)C(C)n1cnc2c(nnn2-c2ccc(F)cc2)c1=O (stereo unspecified) | 4.4%
OCc1n[nH]c(CO)n1 | 6.5%

Structure (SMILES) | inhibition
CCS(=O)(=O)Nc1ccc(C(=O)NCCSc2ccccc2)cc1 | 23.1%
Cc1ccc2[nH]cc(CCCN3C(=O)c4ccccc4C3=O)c2c1 | 8.9%
Cn1c(=O)[nH]c(=O)c2c1nc(CN(Cc1ccccc1)Cc1ccccc1)n2CCN1CCOCC1 | 17.1%
O=C(Cc1ccccc1)NC(=S)Nc1ccc(N2CCCCC2)cc1 | 42.1% (active)
COc1ccc(C(=O)OCC(=O)Nc2cc(C)on2)cc1F | 10.9%
Cc1ccc(NC(=O)COC(=O)CN2CCSC2=O)cc1F | 14.3%
COc1ccc2[nH]c3c(c2c1)CCN1C(=O)C(CC(=O)NCCc2ccccn2)C[C@H](C(=O)N2CCOCC2)[C@@]31C (stereo partly specified) | -3.3%
CN(C)CCCn1c(SCCN2C(=O)c3ccccc3C2=O)nc2ccccc2c1=O | 2.7%
COc1ccc(C(=O)NC(=S)N2CCCCC2c2cccnc2)cc1OC (stereo unspecified) | 8.4%
CN1/C(=c2/s/c(=C3/C(=O)N(c4ccccc4)NC3=Nc3ccccc3)n(C)c2=O)C(C)(C)c2ccccc21 | 54.8% (active)
O=C1NNC(c2ccccc2)=N/C1=C\c1ccc(Cl)cc1 | 64% (active)
Cc1nn(Cc2ccc(Cl)cc2)c(Cl)c1/C=N/NC(=O)CNc1ccccc1F | 7.1%
O=C(c1cccc(F)c1)N1CCN(c2ccc([N+](=O)[O-])c3cccnc23)CC1 | 41.3% (active)
COc1ccc(C2(C)NC(=O)N(CC(=O)c3ccc4c(c3)OCO4)C2=O)cc1 (stereo unspecified) | -8.5%
CCOC(=O)C1CCCN(C(=O)c2ccc(C)c(F)c2)CC1 (stereo unspecified) | 40.6% (active)
O=C(CN(C(=O)CNC(=O)c1cccs1)c1cccc(F)c1)NC1CCCCC1 | 11.2%
Cn1cccc1C(=O)N1CCc2ccccc2C1 | -0.8%
Cc1cc(C=O)c(C)n1-c1ccc(NC2CCCCC2)c([N+](=O)[O-])c1 | 56.6% (active)
O=c1[nH]n2c(=O)c3c([nH]c2c1N=Nc1ccccc1)CCC3 | 46.3% (active)
O=[N+]([O-])c1ncc(Br)cc1Nc1ccccc1 | 22.6%
O=C(Nc1ccc2c(c1)[C@@H]1C[C@@H](CC(=O)N3CCCCC3)O[C@@H](CO)[C@@H]1O2)NC1CCCCC1 | 15.5%
Cc1cccc(N2CCN(c3ccc(C(N)=O)cc3[N+](=O)[O-])CC2)c1C | 15.7%
COc1cc(OC)cc(C(=O)NCC(=O)OCc2csc(-c3ccccc3)n2)c1 | 15.3%

Structure (SMILES) | inhibition
CN1CCN(S(=O)(=O)c2ccc(N3CCN(c4ccccc4O)CC3)c([N+](=O)[O-])c2)CC1 | 39.2% (active)
Cc1oc2c(C)c3oc(=O)c(CC(=O)N[C@@H](CC(C)C)C(=O)N[C@@H](Cc4ccccc4)C(=O)O)c(C)c3cc2c1C | -222%
Cc1ccccc1N1CCN(S(=O)(=O)c2ccc3ccccc3c2)CC1 | 12.3%
Cc1ccc(S(=O)(=O)N[C@H](CO)C(C)C)cc1 | 11.7%
CC(C)Cc1nnc(NC(=O)CCNC(=O)c2ccccc2Cl)s1 | 8.4%
COc1c(F)c(F)c(C(=O)O)c(Nc2ccccc2C)c1F | 4.1%
CCCCNC(=O)C[C@@H]1C[C@@]2(C(=O)OC)CC(C)(C)CC=C2N(Cc2ccco2)C1=O | 6%
O=C1c2ccccc2-c2ccccc2NC1O (stereo unspecified) | 14.1%
COc1cc(/C=C/CO)cc(OC)c1O[C@@H]1O[C@H](CO)[C@@H](O)[C@H](O)[C@H]1O | -20.9%
CCOc1cc(NC(=O)c2ccccc2C(=O)O)c(OCC)cc1NC(=O)c1ccccc1F | 50.6% (active)
O=C1OCCN1C(=O)[C@H]1[C@H](c2ccc(Cl)cc2)C(c2cccc(Cl)c2)=NN1c1ccc(Br)cc1 | -366%
CC1=NOC(=O)/C1=C\c1ccccc1 | 42.9% (active)
Cc1ccc(S(=O)(=O)N(CC(=O)NN=C2CCN(C)CC2)c2ccc(F)cc2)cc1 | 10.4%
O=C(NCc1ccccc1Cl)NC(=O)c1csc([N+](=O)[O-])c1 | 6.1%
C/C(=N\NC(=O)c1ccc(C)cc1)C1C(=O)c2ccccc2C1=O | 38.5%
Cc1c(NC(=O)Nc2cccc([N+](=O)[O-])c2)c(=O)n(-c2ccccc2)n1C | 9.3%
CCc1ccccc1NC(=S)Nc1cc(OC)c(NC(=O)C(C)C)cc1OC | 22.3%
CC(C)c1ccc(NC(=O)[C@@H](NC(=O)N2CC(=O)Nc3ccccc32)C(C)C)cc1 | 8.3%
CCOCCCNC(=O)c1c[nH]c2cc(C)ccc2c1=O | 5.8%
O=C(NCc1ccccc1)C(=O)NCC1OCCN1S(=O)(=O)c1ccc(Br)cc1 (stereo unspecified) | 0.6%
CC(OC(=O)Cc1ccc(F)cc1)C(=O)N1CCc2ccccc21 (stereo unspecified) | -2.8%
Cc1ccc(NC(=S)N(CCN(C)C)Cc2cccs2)cc1C | 19.3%
CNC(=O)COc1ccc(S(=O)(=O)Nc2ccccc2)cc1 | 3.4%

Structure (SMILES) | inhibition
CC1(C)Cc2cccc(OCC(N)=O)c2O1 | 20.9%
Cc1ccc2nc(Nc3ncc4c(n3)CC(C)(C)CC4=O)nc(C)c2c1 | -28.2%
CC(C)CCNC(=O)C1CCC(CNc2c(N3CCC(C)CC3)c(=O)c2=O)CC1 (stereo unspecified) | 42.8% (active)
CC(C)c1nc2oc3c(N4CCN(C)CC4)ncnc3c2c2c1CCC2 | -130%
CC(=O)NC(CC(=O)O)c1ccc(F)cc1 (stereo unspecified) | -2%
COc1ccccc1C(=O)NC(=S)Nc1ccc(N2CCOCC2)cc1 | 14.8%
O=C1CC(c2ccccc2)=NN1c1ccc([N+](=O)[O-])cc1 | 71.2% (active)
CC(C)c1ccc(S(=O)(=O)N2CCN(C(=O)c3ccc(N4CCCC4)c([N+](=O)[O-])c3)CC2)cc1 | 11.9%
COc1cc(NC(=O)COC(=O)c2ccc([N+](=O)[O-])s2)cc(OC)c1OC | 26.8%
Cn1nc(C(F)(F)F)cc1-c1ccc(/C=C(\C#N)C(=O)c2cccc(C(F)(F)F)c2)s1 | -159%
CCN(C(=O)CSc1ncnc2sccc12)c1c(N)n(Cc2ccccc2)c(=O)[nH]c1=O | -25%
C/C(=N/NC(=O)c1ccc(Br)o1)c1ccc(C)o1 | -3.6%
CN(Cc1ccccc1)C(=O)CCNC(=O)Cn1cnc2ccccc2c1=O | 16.4%
O=C(Nc1ccc(C(=O)NCc2ccccc2Cl)cc1)C1=CSCCO1 | -35.3%
COC(=O)c1ccccc1NC(=O)C1CCN(C(=O)N2CCOc3ccccc32)CC1 | -37.2%
Cc1cc(C)c(/C=C2\C(=O)Nc3ccccc32)[nH]1 | 59.5% (active)
COc1cccc(N(CC(=O)NCCSc2ccccn2)S(C)(=O)=O)c1 | 40.3% (active)
COc1ccc(-c2nnco2)cc1OC | 41.5% (active)
COc1ccc(CCNC(=O)COC(=O)C2CC2C)cc1 (stereo unspecified) | 9.7%
COc1cccc(N2CC(C(=O)NCc3n[nH]c(=O)c4ccccc34)CC2=O)c1 (stereo unspecified) | -0.8%
COc1cc(C(=S)N2CCOCC2)cc(OC)c1OC(=O)c1ccc([N+](=O)[O-])cc1[N+](=O)[O-] | 11.9%
CC(=O)N/C(=C\c1ccc(F)cc1)C(=O)NC(Cc1ccccc1)C(=O)O (stereo unspecified) | 2.6%
